# Test results reported in PubChem BioAssay (NCI).
# Compounds without any hit were thinned out: in the full panel of roughly 83,000, 20% have a hit.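 Plates (96-well) were seeded with cells, treated with compound at one concentration, and incubated for 48 hours before percent growth was determined.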 Values without a mark were called inactive. The source made the active and inactive calls.
# Tested on: HOP-92 NSCLC
# Experiment: NCI-60 one-dose screen, 48 h (100 = growth as untreated, 0 = no growth, -100 = all killed)
# Conditions: 10 µM
# Procedure: Growth inhibition of the HOP-92 human Non-Small Cell Lung tumor cell line is measured as a screen for anti-cancer activity. Cells are grown in 96 well plates and exposed to the test compound for 48 hours. Compounds are tested at a single concentration, which is 10^-5 M for most compounds. The reported endpoint is percent growth (GI% or GIPRCNT), where numbers from 0 - 100% represent growth inhibition, and numbers from -100% - 0 represent cell death. For example, a value of 40 represents 60% growth inhibition. A value of 0 means no net growth occurred over the course of the experiment. A value of -40 indicates 40% of cells at the beginning of the experiment died by the end of the experiment. A value of -100 means all cells are dead at the end of the experiment.
# NCI-60 Human Tumor Cell Lines Screen was performed using the standard one-dose NCI protocol, which is described in more detail at https://dtp.cancer.gov/discovery_development/nci-60/default.htm.
# Compounds with GIPRCNT values below 10 were considered active. Activity score was based on GIPRCNT using the following formula: […]
# Score is 0 for GIPRCNT values of 100 or above, 50 for GIPRCNT values of 0, and 100 for GIPRCNT values of -100.
row,Compound,growth
1,O=[N+]([O-])c1ccccc1S(=O)c1ccccc1[N+](=O)[O-],76.2%
2,NC(=S)CN1CCOCC1,91.9%
3,COc1ccccc1NC(=O)C1=C(C)NC(C)=C(C(=O)Nc2ccccc2OC)C1c1cccc([N+](=O)[O-])c1,56.8%
4,CC(C)COC(=O)COC(=O)OCCOCCOC(=O)OCC(=O)OCC(C)C,95.7%
5,CCOc1ccc(Br)cc1/C=N\N=C\c1cc(Br)ccc1OCC,92.2%
6,COc1ccc2c(NCCCCCCCCNc3c4ccccc4nc4cc(OC)ccc34)c3ccccc3nc2c1,-100% (active)
7,Cc1ccc(S(=O)(=O)O)c(C)c1,92.4%
8,O=C1NC(=O)C2C(=O)NC(=O)C1C21CCc2ccccc21 (stereo not given),89.5%
9,CC(=O)Cc1ccc(-c2ccccc2)cc1,96.3%
10,COC(=O)/C=C\C(=O)OC,95.4%
11,CC1Cc2ccccc2O1 (stereo not given),109%
12,CN(c1ccccc1)c1ncnc2c1ncn2C,105%
13,O/N=C/c1ccc(O)cc1O,92%
14,CN(C)c1ccc(CNC(C(=O)c2ccccc2)c2ccccc2)cc1 (stereo not given),78.9%
15,CC12CC3CC1C(C(=O)O2)C3C(=O)O (stereo not given),107%
16,Cc1cc(C(O)(c2ccc(Nc3ccccc3)cc2)c2ccc(Nc3ccc(S(=O)(=O)O)cc3)cc2)ccc1N (stereo not given),-23.8% (active)
17,O=[N+]([O-])c1ccc(N=Nc2ccc(O)c3ccccc23)cc1,10.8%
18,Cc1ccc(/C=C2\SC(=S)N(c3ccc(F)cc3)C2=O)o1,87.6%
19,COc1ccc(/C(C#N)=C2C=C/C(=N/O)c3ccccc3\2)cc1,13.3%
20,COc1cc(OC)c2ccc(=O)oc2c1,98.3%

row,Compound,growth
1,CCN=c1cc2sc3cc(NCC)c(C)cc3nc-2cc1C,16.3%
2,CCOC(=O)C1OC1c1ccccc1 (stereo not given),99.2%
3,C#CCSc1nnnn1-c1ccc(Br)c(C)c1,69.9%
4,CC1(C)N=C(N)N=C(N)N1c1cccc(Br)c1,83%
5,CCOC(=O)CCCS(C)(=O)=O,87%
6,Cc1cc(Cc2cc(C)c(N)cc2N)c(N)cc1N,91.4%
7,c1ccc(Sc2ccccc2)cc1,90.9%
8,CNc1nc(NC)c2cn[nH]c2n1,84.9%
9,O=S(=O)(O)c1ccc(O)c2ccccc12,98.8%
10,COC1=CC(=O)c2nc(Cl)ccc2C1=O,-18.4% (active)
11,C[N+](C)(C)C(=O)c1ccccc1,102%
12,CC(C)=NNc1ccc([N+](=O)[O-])cc1[N+](=O)[O-],80.2%
13,CC1C(=O)c2ccccc2CC1C(=O)O (stereo not given),101%
14,Cn1cnc2nc(Cl)nc(Cl)c21,31.3%
15,CC(=O)CC(=O)N(C)C,81.8%
16,C=CCNc1ccccc1,88.5%
17,Cc1ccc(C(=O)c2ccccc2)c(C)c1,111%
18,CC(C)OC(=O)c1cc(NC(=S)OC(C)C)ccc1Cl,73.8%
19,C1CNC(C2=NCCN2)=N1,93.6%
20,OCCN1CCOCC1,115%
